Test results reported in PubChem BioAssay (Tox21).
Inconclusive results are not listed. Values without a mark were called inactive. Calls follow the shape of the dose curve; as a rule, active = well fitted curve in the direction sought with a large enough effect in the repeat runs; inconclusive = weak or mixed curves; inactive = no such curve, though single readings can be large; an effect the other way counts as inactive or inconclusive. Where a SMILES comes first, the peptide text is derived from it.

Test: qHTS RealTime-Glo MT Cell Viability Assay in HepG2 cells - 40 hour (AID 1224870); also: nearly all actives have a fitted effect of over 50% in size
Conditions: RealTime-Glo luminescence; series mostly up to 76.8 µM; activity change, negative = cytotoxic: at the top concentration
Method in brief: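 HepG2 cells mixed with RealTime-Glo MT reagents (NanoLuc plus cell-permeant prosubstrate) were seeded at 600 cells/well, incubated 5 h at 37 C/5% CO2, then pinned with compounds in DMSO; nonlytic luminescence tracked viability during 40 h treatment.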
% is scaled to controls: 0 for no effect and ±100 for the full control effect.

Row | Structure (SMILES) | activity change, negative = cytotoxic
1 | CCO | 11.8%
2 | CC1=C(O)C(=O)C(C)O1 (centres undefined) | 2.12%
3 | COP(=O)(O)OP(=O)(O)OC | 1.61%
4 | COC(=O)c1ccccc1C(=O)O | 1.05%
5 | CCCCCCCCCCCCCCCCCCOCCO | -6.69% [at 15.8 µM]
6 | CCNC(=O)NCc1cccc(Cl)c1 | 1.51% [at 35.3 µM]
7 | OC1OCCOC1O (centres undefined) | 0.792%
8 | Cc1c(Cl)cccc1Cl | 0.0674%
9 | CC(=O)OC1CCCCC1C(C)(C)C (centres undefined) | 1.68%
10 | CCCCCCC1(C)CCC(=O)O1 (centres undefined) | 0.381%
11 | C=CCCCCCCCC | -0.235%
12 | Cc1cc(C)c(C(=O)O)c(C)c1 | -3.09%
13 | CC1(C)Cc2cccc(N)c2O1 | 0.0856%
14 | COC(C)(OC)OC | 0.445%
15 | O=C(NCN1CCOCC1)c1cnccn1 | 0.179% [at 35.3 µM]
16 | COc1cc(/C=C/C(N)=O)cc(OC)c1OC | 3.66% [at 35.3 µM]
17 | CCCCOCC(C)O (centres undefined) | 0.473%
18 | COC(=O)CCCCC(CCSS/C(CCO)=C(\C)N(C=O)Cc1cnc(C)nc1N)SC(C)=O (centres undefined) | 0.949% [at 35.3 µM]
19 | C[C@]12CCC(=O)C=C1CC[C@H]1[C@@H]3CC[C@](O)(C(=O)CO)[C@@]3(C)C[C@H](O)[C@@]12F | 0.256% [at 35.3 µM]

Row | Structure (SMILES) | activity change, negative = cytotoxic
20 | CCn1cc(C(=O)O)c(=O)c2cnc(N3CCCC3)nc21 | 1.51% [at 6.97 µM]
21 | C[C@@H](O)C(=O)O | 1.52%
22 | O=C(Cl)c1ccccc1[N+](=O)[O-] | -3.36%
23 | CC(=O)N[C@@H](CO)C(=O)N[C@@H](CC(=O)O)C(=O)N[C@@H](CCCCN)C(=O)N1CCC[C@H]1C(=O)O (Ac-SDKP-OH) | 1.72% [at 35.3 µM]
24 | COc1cc(OC)nc(O[C@H](C(=O)O)C(OC)(c2ccccc2)c2ccccc2)n1 | 0.0944% [at 35.3 µM]
25 | CC1(C)CC(OC(=O)CCCCCCCCC(=O)OC2CC(C)(C)NC(C)(C)C2)CC(C)(C)N1 | 6.12% [at 15.8 µM]
26 | CC1(C)O[C@H]2CC(=O)OC[C@]23[C@H]2CC[C@@]4(C)[C@H](c5ccoc5)OC(=O)[C@H]5O[C@]54[C@]2(C)C(=O)C[C@@H]13 | 5.04% [at 35.3 µM]
27 | CC(N)CCCC(C)(C)O (centres undefined) | 0.014% [at 35.3 µM]
28 | COC(=O)c1cccc(Cl)c1 | 0.0165%
29 | CC(C)OC(=O)CCC(=O)OC(C)C | 0.358%
30 | CCN(CC)CCN | -5.29% [at 35.3 µM]
31 | CCOCCOCC | 0.226%
32 | C[C@H]1[C@@H](c2ccccc2)NC(=O)N1C | 1.99%
33 | CN(C)CCN(C)CCO | -0.416%
34 | CN(C)CCOC(=O)C(c1ccccc1)C1(O)CCCC1 (centres undefined) | 1.97% [at 35.3 µM]
35 | CC1=C(C(=O)O)N2C(=O)[C@@H](NC(=O)[C@H](N)C3=CCC=CC3)[C@H]2SC1 | -3.47% [at 35.3 µM]
36 | CC(=O)O[C@H]1C[C@@H]2CC[C@@]1(C)C2(C)C | 0.156%
37 | Cc1ccc(C(C)NC(=O)[C@@H](NC(=O)OC(C)C)C(C)C)cc1 (some centres undefined) | -1.41%

Test: A CellTox Green Cytotoxicity Assay to monitor cytotoxicity in HEK293 cells - 40 hour (AID 1224871); also: nearly all actives have a fitted effect of over 45% in size
Conditions: CellTox Green fluorescence; series mostly up to 76.8 µM; cytotoxicity increase: at the top concentration
Method in brief: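 Read-out: fluorescence of a cell-impermeant cyanine dye staining DNA of dead cells, proportional to cytotoxicity. HEK293, 600 cells/well with reagent, compound (23 nL DMSO) added after 5 h; reads at 0, 8, 16, 24, 32, 40 h.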

Row | Structure (SMILES) | cytotoxicity increase
38 | CCO | -13.7%
39 | CC1=C(O)C(=O)C(C)O1 (centres undefined) | 7.58%
40 | COP(=O)(O)OP(=O)(O)OC | -20.1%
41 | COC(=O)c1ccccc1C(=O)O | -14.4%
42 | CCCCCCCCCCCCCCCCCCOCCO | 8.77% [at 15.8 µM]
43 | CCNC(=O)NCc1cccc(Cl)c1 | -22.2% [at 35.3 µM]
44 | OC1OCCOC1O (centres undefined) | -1.02%
45 | Cc1c(Cl)cccc1Cl | -8.89%
46 | CC(=O)OC1CCCCC1C(C)(C)C (centres undefined) | -22.5%
47 | CCCCCCC1(C)CCC(=O)O1 (centres undefined) | -2.14%
48 | C=CCCCCCCCC | 1.07%
49 | Cc1cc(C)c(C(=O)O)c(C)c1 | 11.5%
50 | CC1(C)Cc2cccc(N)c2O1 | 1.57%
51 | COC(C)(OC)OC | -1.97%
52 | O=C(NCN1CCOCC1)c1cnccn1 | 3.93% [at 35.3 µM]
53 | COc1cc(/C=C/C(N)=O)cc(OC)c1OC | 0.661% [at 35.3 µM]
54 | CCCCOCC(C)O (centres undefined) | -3.98%
55 | COC(=O)CCCCC(CCSS/C(CCO)=C(\C)N(C=O)Cc1cnc(C)nc1N)SC(C)=O (centres undefined) | -3.71% [at 35.3 µM]
56 | C[C@]12CCC(=O)C=C1CC[C@H]1[C@@H]3CC[C@](O)(C(=O)CO)[C@@]3(C)C[C@H](O)[C@@]12F | -1.19% [at 35.3 µM]

Row | Structure (SMILES) | cytotoxicity increase
57 | CCn1cc(C(=O)O)c(=O)c2cnc(N3CCCC3)nc21 | 3.57% [at 6.97 µM]
58 | C[C@@H](O)C(=O)O | -18.2%
59 | O=C(Cl)c1ccccc1[N+](=O)[O-] | 11.9%
60 | CC(=O)N[C@@H](CO)C(=O)N[C@@H](CC(=O)O)C(=O)N[C@@H](CCCCN)C(=O)N1CCC[C@H]1C(=O)O (Ac-SDKP-OH) | -5.63% [at 35.3 µM]
61 | COc1cc(OC)nc(O[C@H](C(=O)O)C(OC)(c2ccccc2)c2ccccc2)n1 | -11.4% [at 35.3 µM]
62 | CC1(C)CC(OC(=O)CCCCCCCCC(=O)OC2CC(C)(C)NC(C)(C)C2)CC(C)(C)N1 | -6.42% [at 15.8 µM]
63 | CC1(C)O[C@H]2CC(=O)OC[C@]23[C@H]2CC[C@@]4(C)[C@H](c5ccoc5)OC(=O)[C@H]5O[C@]54[C@]2(C)C(=O)C[C@@H]13 | 1.13% [at 35.3 µM]
64 | CC(N)CCCC(C)(C)O (centres undefined) | -11.8% [at 35.3 µM]
65 | COC(=O)c1cccc(Cl)c1 | -0.264%
66 | CC(C)OC(=O)CCC(=O)OC(C)C | -9.31%
67 | CCN(CC)CCN | -3.45% [at 35.3 µM]
68 | CCOCCOCC | -1.82%
69 | C[C@H]1[C@@H](c2ccccc2)NC(=O)N1C | 1.83%
70 | CN(C)CCN(C)CCO | -16.2%
71 | CN(C)CCOC(=O)C(c1ccccc1)C1(O)CCCC1 (centres undefined) | 8.71% [at 35.3 µM]
72 | CC1=C(C(=O)O)N2C(=O)[C@@H](NC(=O)[C@H](N)C3=CCC=CC3)[C@H]2SC1 | -18.4% [at 35.3 µM]
73 | CC(=O)O[C@H]1C[C@@H]2CC[C@@]1(C)C2(C)C | 7.75%
74 | Cc1ccc(C(C)NC(=O)[C@@H](NC(=O)OC(C)C)C(C)C)cc1 (some centres undefined) | -11.5%
